Source: PubChem BioAssay AID588849 (Broad Institute, 2011)
Potency and affinity values are given separately. Active and inactive are the calls of the source. A call without a number means that no potency is given here. How the calls were made is not given here.

Biological target: CAAX prenyl protease 2 (Homo sapiens) (UniProt Q9Y256)
Experiment: inhibition of Ras-converting CAAX protease Rce1 – biochemical, yeast membranes, quenched-peptide fluorescence, cherry-pick, dose response (AID 588849)

CAAX prenyl protease 2 (Homo sapiens), sequence (Q9Y256 whole entry, looked up): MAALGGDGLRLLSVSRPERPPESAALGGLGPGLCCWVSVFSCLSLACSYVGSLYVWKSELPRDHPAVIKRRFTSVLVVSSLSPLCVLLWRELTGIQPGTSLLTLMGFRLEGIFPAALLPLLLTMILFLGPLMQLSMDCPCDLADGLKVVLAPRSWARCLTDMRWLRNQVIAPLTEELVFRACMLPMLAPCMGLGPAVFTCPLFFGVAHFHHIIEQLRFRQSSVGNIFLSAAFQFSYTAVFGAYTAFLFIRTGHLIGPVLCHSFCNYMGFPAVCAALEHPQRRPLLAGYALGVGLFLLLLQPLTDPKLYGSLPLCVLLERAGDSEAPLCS

Compound | outcome
CC(=O)c1c(O)cc(O)c(C(C)=O)c1O | inactive
COc1cc(-c2nc3ccccn3c2/N=C/c2cccc(OC)c2O)ccc1O | inactive
CCN(Cc1ccccc1)c1ccc(/C=N/N=C(N)N)cc1 | inactive
COc1cccc(C2CC(c3cccs3)=NN2C(=O)CSc2nc3c(cnn3-c3ccc(F)cc3)c(=O)[nH]2)c1OC (configuration not stated) | inactive
CCN(Cc1ccccc1)S(=O)(=O)c1ccc(C(=O)N(CCCN(C)C)c2nc3cc(C)cc(C)c3s2)cc1 | inactive
COc1ccccc1NC(=O)/C(=C\c1cccnc1)NC(=O)c1ccc(C)cc1 | inactive
O=C(NC1CC1)c1ccc2c(c1)N(Cc1ccccc1)CCS2 | inactive
COc1ccc(C(=O)/C=C/c2ccc(OC)cc2OC)c(O)c1 | inactive
CC(=O)c1c(C)[nH]c(C(=O)OCc2ccc(Br)cc2)c1C | inactive
O=C(Nc1ncccn1)c1ccc([N+](=O)[O-])cc1 | inactive
Cc1nc2c(C)cccn2c(=O)c1NC(=O)COc1ccccc1 | inactive
COC(C/C=C\C(=O)[C@H](C)OCc1ccccc1)OC | inactive
CCn1cc(/C=C(\NC(=O)c2ccccc2F)C(=O)N2CCCC2)c2ccccc21 | inactive
CCC1(c2ccccc2)NC(=O)N(CC(=O)Nc2ccc3c(C)cc(=O)oc3c2)C1=O (configuration not stated) | inactive
C/C(CC1(O)C(=O)Nc2ccccc21)=N\O (configuration not stated) | inactive
COc1ccc(-n2c(SCc3ccc([N+](=O)[O-])cc3)nnc2-c2ccc(C)cc2)cc1 | inactive
COc1cccc(-c2cc(C(F)(F)F)n3ncc(S(=O)(=O)c4ccccc4)c3n2)c1 | inactive
